{"source": "PubChem BioAssay (NCI)", "note": "This is part of a sample that, as a whole, favours compounds with a hit. Of some 83,000 tested, about 20% had one in any assay.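 For each line, cells grew in 96-well plates with the test compound present at a single concentration for 48 hours.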 The source made the active and inactive calls.", "data": [{"tested_on": "SR leukemia", "test": "NCI-60 one-dose screen, 48 h (100 = growth as untreated, 0 = no growth, -100 = all killed)", "conditions": "10 µM unless noted", "experimental": "Growth inhibition of the SR human tumor cell line is measured as a screen for anti-cancer activity. Cells are grown in 96 well plates and exposed to the test compound for 48 hours. Compounds are tested at a single concentration, which is 10^-5 M for most compounds. The reported endpoint is percent growth (GI% or GIPRCNT), where numbers from 0 - 100% represent growth inhibition, and numbers from -100% - 0 represent cell death. For example, a value of 40 represents 60% growth inhibition. A value of 0 means no net growth occurred over the course of the experiment. A value of -40 indicates 40% of cells at the beginning of the experiment died by the end of the experiment. A value of -100 means all cells are dead at the end of the experiment.\nNCI-60 Human Tumor Cell Lines Screen was performed using the standard one-dose NCI protocol, which is described in more detail at https://dtp.cancer.gov/discovery_development/nci-60/default.htm.\nCompounds with GIPRCNT values below 10 were considered active. Activity score was based on GIPRCNT using the following formula: […]\nScore is 0 for GIPRCNT values of 100 or above, 50 for GIPRCNT values of 0, and 100 for GIPRCNT values of -100.", "values": [{"smiles": "COc1cc(/C=N\\NC(=O)CN2CCN(c3cc4c(cc3F)c(=O)c(C(=O)N/N=C/c3ccc(O)c(OC)c3)cn4C3CC3)CC2)ccc1O", "growth": "33.9% (inactive)"}, {"smiles": "C=C1C(=O)O[C@H]2[C@H]1CC/C(Cn1cc(Cc3c[nH]c4ccccc34)nn1)=C\\CC[C@@]1(C)O[C@@H]21", "growth": "-5.78% (active)"}, {"smiles": "COc1cc(NCCCCN=C(N)NC(N)=NC(C)C)c2ncccc2c1", "growth": "98.2% (inactive)"}, {"smiles": "CCCCCCCCCCCCCC1=NCCN1CCO", "growth": "-4.54% (active)"}, {"smiles": "S=c1[nH]nc(CSc2ncnc3c2c(-c2ccccc2)cn3-c2ccc(Cl)cc2)o1", "growth": "105% (inactive)"}, {"smiles": "Cn1c2ccccc2c2c3[nH]c(=O)[nH]c(=O)c3c3c4ccccc4n(C)c3c21", "growth": "13.7% (inactive)"}, {"smiles": "O=C1Nc2ccccc2/C1=C/C(=N/c1nnc(-c2ccccc2)s1)c1ccccc1", "growth": "-23% (active)"}, {"smiles": "ClC1=C2NC=NC2n2c(nnc2-c2ccc(Cl)cc2)N1", "note": "(stereo not given)", "growth": "91.9% (inactive)"}, {"smiles": "CNC(=O)c1cc(Oc2ccc3nc(NC(=O)Nc4ccc(CN5CCOCC5)c(C(F)(F)F)c4)sc3c2)ccn1", "growth": "-0.0928% (active)"}, {"smiles": "CCOc1ccc(Nc2nc(-c3c(C)nc4ncccn34)cs2)cc1", "growth": "6.09% (active)"}, {"smiles": "O=c1c2cccc3c(NC4CCCCC4)ccc(c32)c2nc3ccccc3n12", "growth": "1.11% (active)"}, {"smiles": "C/C(=C(/c1ccc(O)cc1)c1ccc(Cl)cc1)c1ccccc1", "growth": "-27.9% (active)"}, {"smiles": "COc1ncc(-c2ccc3ncnc(Nc4cccc(Cl)c4)c3c2)cc1NS(C)(=O)=O", "growth": "50.6% (inactive)"}, {"smiles": "COc1cc(OC)c(/C=C/S(=O)(=O)Cc2cnc(OC)c(N)c2)c(OC)c1", "growth": "-6.9% (active)"}, {"smiles": "COc1ccc(OCC(=O)Nc2ccc(-c3nc4ccccc4s3)cc2C)cc1", "growth": "76.1% (inactive)"}, {"smiles": "C#Cc1nc(Nc2cc(C)[nH]n2)c2ccccc2n1", "growth": "3.84% (active)"}, {"smiles": "Oc1cc(O)c2c(=S)cc(-c3ccc(Cl)cc3)oc2c1", "growth": "36.1% (inactive)"}, {"smiles": "NS(=O)(=O)c1ccc(-n2ncc3c(=O)[nH]c(CN4CCN(c5cc6c(cc5F)c(=O)c(C(=O)O)cn6C5CC5)CC4)nc32)cc1", "growth": "97.2% (inactive)"}, {"smiles": "CC[n+]1ccc2c(c1)C(=O)c1nccc3c1c-2nc1ccccc13", "growth": "5.79% (active)"}, {"smiles": "COc1cccc2c1C(=O)c1c(O)c3c(c(O)c1C2=O)C[C@@](O)(/C(C)=N/NC(=O)c1ccc(Cl)cc1)C[C@@H]3OC1CC(N)C(O)C(C)O1", "note": "(stereo not given in full)", "growth": "-34.1% (active)"}, {"smiles": "Cc1cc2cc3cc(C)c(N(C)C)cc3[n+](C)c2cc1N(C)C", "growth": "76.9% (inactive)"}, {"smiles": "C[C@@H]1CCC2=C(CCC[C@]2(C)C(=O)O)[C@@]1(C)CCc1ccoc1", "growth": "97.6% (inactive)"}, {"smiles": "COC(/C=C/c1ccc([N+](=O)[O-])cc1)OC", "growth": "31.6% (inactive)"}, {"smiles": "OC(c1cc(-c2ccccc2)nc2ccc(Cl)cc12)C1CCCCN1", "note": "(stereo not given)", "growth": "-25.8% (active)"}, {"smiles": "CC/C(Cc1ccccc1)=C(\\c1ccc(OCCN2CCCC2)cc1)c1ccc(OC(C)=O)cc1", "growth": "14.3% (inactive)"}, {"smiles": "COc1cc2c(=O)n(CC3CCCCC3)c3c4cc[nH]c4ncc3c2cc1OC", "growth": "6.22% (active)"}, {"smiles": "CCC(=O)Oc1ccc(/C(=C(\\C)c2ccccc2)c2ccc(OCCN(CC)CC)cc2)cc1", "growth": "43.9% (inactive)"}, {"smiles": "C=CC[N+]1(CC)CCN=C1CCCCCCCCCCCCCCCCC", "note": "(stereo not given)", "growth": "-64.7% (active)"}, {"smiles": "Cc1ccc(S(=O)(=O)n2cc(-c3csc(-c4cn(C)c5ncccc45)n3)c3ccccc32)cc1", "growth": "2.53% (active)"}, {"smiles": "CN(C)CCCC(=O)Nc1ccc(Cn2nnc3c2C(=O)c2nnn(Cc4ccc(NC(=O)CCCN(C)C)cc4)c2C3=O)cc1", "growth": "74.7% (inactive)"}, {"smiles": "Cc1ccc2c(NCCCN(C)C)c3c(C)nn(C)c3nc2c1", "growth": "5.55% (active)"}, {"smiles": "CCCCCCCCCCCCS(=O)CC(C)O", "note": "(stereo not given)", "growth": "110% (inactive)"}, {"smiles": "CNc1nc(C)c(-c2nc(Nc3cccc(S(N)(=O)=O)c3)ncc2F)s1", "growth": "-18.5% (active)"}, {"smiles": "COc1c(C2CC(=O)Nc3c2cnn3Cc2ccco2)cc2c(c1OC)OCO2", "note": "(stereo not given)", "growth": "2.13% (active)"}, {"smiles": "COc1ccccc1-c1ccc2c(N)c(C(=O)c3ccc4c(c3)OCO4)sc2n1", "growth": "9.21% (active)"}, {"smiles": "CCOC(=O)c1cnc2ccc(OC)cc2c1Nc1cccc(S(=O)(=O)NC)c1", "growth": "95.6% (inactive)"}, {"smiles": "CS(=O)CCCCCN=C=S", "note": "(stereo not given)", "growth": "-13.9% (active)"}, {"smiles": "Cc1ccc(SCN2CCN(c3cccc(Cl)c3)CC2)cc1", "growth": "91.7% (inactive)"}, {"smiles": "CC(=O)C1=C(O)C=C2Oc3c(C(=O)/C=C/c4c(Cl)cccc4Cl)c(O)c(C)c(O)c3[C@]2(C)C1=O", "growth": "-31% (active)"}, {"smiles": "Cn1cc(-c2nc(-c3c[nH]c4ccccc34)cs2)c2cccnc21", "growth": "23% (inactive)"}]}]}
